CHT allo act – allosteric activators of human choline transporter CHT; Q9GZV3; CHT-expressing cells, membrane potential dye, choline EC20; stronger effect = higher value; LV-AA mutant CHT in HEK293 cells; B-score at 10 µM; actives 0.49% (n = 310,000);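 active = initial fluorescence not abnormally high and integrated response B-score, plate-corrected, over 3 SD above library mean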
TMEM16A act – activates or potentiates the mouse TMEM16A chloride channel | Q8BHY3 | HEK293 TMEM16A/YFP-H148Q/I152L, iodide quench fluorescence; stronger effect = lower value | B-score at 10 µM | actives 0.3% (n = 340,000);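 active = fluorescence-ratio B-score plate-corrected deviation score at least 3 library SD below zero, with starting fluorescence score within 5 deviations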;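 note: channel opened by trigger with iodide after compound preincubation; score built on the fluorescence ratio of max minus min over baseline; more negative score means more quench and so TMEM16A activation or potentiation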
Target sequence (Q8BHY3 whole entry, looked up): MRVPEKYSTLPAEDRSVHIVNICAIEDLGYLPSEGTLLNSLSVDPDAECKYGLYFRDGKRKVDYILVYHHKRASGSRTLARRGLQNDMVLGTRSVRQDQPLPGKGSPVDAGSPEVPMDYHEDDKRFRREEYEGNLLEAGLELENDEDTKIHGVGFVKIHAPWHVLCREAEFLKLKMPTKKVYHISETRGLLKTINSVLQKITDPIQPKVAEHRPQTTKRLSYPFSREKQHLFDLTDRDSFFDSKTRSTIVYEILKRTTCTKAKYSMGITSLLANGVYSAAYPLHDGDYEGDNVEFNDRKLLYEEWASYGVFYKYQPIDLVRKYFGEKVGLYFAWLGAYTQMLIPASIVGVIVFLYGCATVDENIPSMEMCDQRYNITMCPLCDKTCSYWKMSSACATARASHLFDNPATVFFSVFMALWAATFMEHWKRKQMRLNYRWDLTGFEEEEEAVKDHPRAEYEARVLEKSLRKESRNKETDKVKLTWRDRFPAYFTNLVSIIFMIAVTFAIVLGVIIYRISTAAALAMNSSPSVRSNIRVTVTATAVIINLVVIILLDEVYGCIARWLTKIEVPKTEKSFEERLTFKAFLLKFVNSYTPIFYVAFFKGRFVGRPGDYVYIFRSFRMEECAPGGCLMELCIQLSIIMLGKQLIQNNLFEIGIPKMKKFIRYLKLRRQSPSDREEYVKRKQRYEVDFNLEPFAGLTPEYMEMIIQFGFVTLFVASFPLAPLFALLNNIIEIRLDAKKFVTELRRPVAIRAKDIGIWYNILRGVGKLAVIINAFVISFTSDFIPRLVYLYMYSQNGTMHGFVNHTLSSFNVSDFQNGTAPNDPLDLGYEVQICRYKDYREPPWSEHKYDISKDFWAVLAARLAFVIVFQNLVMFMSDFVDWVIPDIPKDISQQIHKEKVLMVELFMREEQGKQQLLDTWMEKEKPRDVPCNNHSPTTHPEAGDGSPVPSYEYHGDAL
CHT inh – inhibitors of human choline transporter CHT | AID 488975 | Q9GZV3 | CHT-expressing cells, membrane potential dye, choline response; stronger effect = lower value | B-score at 10 µM | actives 0.86% (n = 310,000);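 active = B-score over 3 SD under the library average, and starting fluorescence ratio not unusually high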;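 note: choline stimulus applied at its EC90 after an EC20 pre-addition; B-score computed on integrated fluorescence ratio after choline addition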
ANO1 block – mouse TMEM16A channel inhibition, primary screen. normalized B-score (activity score, 25-100; higher = stronger inhibition) at 10 µM. Q8BHY3. HEK293 TMEM16A/YFP iodide influx fluorescence, ionomycin. actives 1.2% (n = 310,000);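 active = ratio plate-corrected score three or more library SD toward inhibition, starting fluorescence score within five deviations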;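 note: score derived from kinetic fluorescence span divided by baseline fluorescence per well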
CHT act confirm – human CHT activation, confirmatory screen. actives 91% (n = 2,500). activation, % at 10 µM. shares compounds with CHT allo act. CHT-expressing cells, membrane potential dye fluorescence (FDSS); % of choline EC20–EC90 response window; HEK293 expressing CHT LV-AA mutant; choline added at its EC20;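 active = primary screen active, with duplicate mean activation above negative control mean plus 3 SD, cut at about 11% in these data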
HEK293 MP dye – activity in parental HEK293 cells lacking CHT | shares compounds with CHT allo act | membrane potential dye fluorescence (FDSS); measured after EC20 choline addition | ratio readout change at 10 µM, hits read low | actives 62% (n = 2,500);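 active = duplicate-averaged ratio beyond 3 SD from buffer wells, up or down, though filed actives are nearly all decreases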
Numbers stand for hits. Shown are actives, neighbours in structure and some others; about 2.4% of the full set was active somewhere.

What do the screens show for `O=C(NCC(c1ccco1)N1CCc2ccccc2C1)c1cccc(F)c1` (stereo unspecified)?
CHT allo act: inactive; TMEM16A act: inactive; CHT inh: inactive; ANO1 block: inactive; CHT act confirm: 10.8; HEK293 MP dye: inactive

Results for CCn1cc(C(=O)O)c(=O)c2cc(F)c(N3CCNCC3)cc21 ?
CHT allo act: 14; TMEM16A act: inactive; CHT inh: inactive; ANO1 block: inactive; CHT act confirm: 39; HEK293 MP dye: -42

Results for Cc1ccc2c(c1)C(c1ccc(O)cc1)(c1ccc(O)cc1)C(=O)N2C ?
CHT allo act: 6.37; TMEM16A act: inactive; CHT inh: inactive; ANO1 block: inactive; CHT act confirm: inactive; HEK293 MP dye: inactive

How did Cc1cccc(Oc2nc(CN3CCOCC3)nc3sc4c(c23)CCCC4)c1 do in these assays?
CHT allo act: inactive; TMEM16A act: inactive; CHT inh: inactive; ANO1 block: inactive; CHT act confirm: 35.2; HEK293 MP dye: inactive

Results for CCC(=O)NCCc1nc2cc(NC(=O)c3cccc([N+](=O)[O-])c3)ccc2n1C ?
CHT allo act: inactive; TMEM16A act: inactive; CHT inh: inactive; ANO1 block: inactive; CHT act confirm: 32; HEK293 MP dye: -26

What do the screens show for `Cc1ccc(C(C(=O)NC2CCCC2)N(Cc2ccco2)C(=O)CCC(=O)Nc2cc(C)on2)cc1` (stereo unspecified)?
CHT allo act: 6.4; TMEM16A act: inactive; CHT inh: inactive; ANO1 block: inactive; CHT act confirm: inactive; HEK293 MP dye: inactive

What do the screens show for `CC(=O)n1cc(/C=N/NC(=O)c2ccc([N+](=O)[O-])cc2)c2ccccc21`?
CHT allo act: inactive; TMEM16A act: inactive; CHT inh: inactive; ANO1 block: inactive

Results for COc1ccc(CCNC(=O)c2ccc(NC(=O)CC3SC(N4CCCCC4)=NC3=O)cc2)cc1 (stereo unspecified) ?
TMEM16A act: inactive

How did CC(=O)Nc1ccc(S(=O)(=O)N2CCN(C(=O)c3ncoc3-c3cccc(C)c3)CC2)cc1 do in these assays?
CHT allo act: inactive; TMEM16A act: inactive; CHT inh: inactive; ANO1 block: inactive

What do the screens show for `CC1Cc2ccccc2N1C(=O)COC(=O)CNC(=O)c1ccc(Br)o1` (stereo unspecified)?
CHT allo act: inactive; TMEM16A act: inactive; CHT inh: inactive; ANO1 block: inactive

How did CCOC(=O)c1ccc(NC(=O)CSc2nc(NC(=O)c3ccccc3)c3c(C)c(C)oc3n2)cc1 do in these assays?
CHT allo act: inactive; TMEM16A act: inactive; CHT inh: inactive; ANO1 block: inactive

What do the screens show for `Cc1ccc2cccc(OCc3nnc(SCC(=O)O)n3C)c2n1`?
CHT allo act: inactive; TMEM16A act: inactive; CHT inh: inactive; ANO1 block: inactive; CHT act confirm: 50.7; HEK293 MP dye: -53.2

What do the screens show for `CS(=O)(=O)c1nc(S(=O)(=O)c2ccc(Cl)cc2)c(N2CCC(O)CC2)s1`?
CHT allo act: inactive; TMEM16A act: inactive; CHT inh: inactive; ANO1 block: inactive

Results for Cc1ccc(OCc2nc(C#N)c(NCc3ccco3)o2)cc1 ?
CHT allo act: inactive; TMEM16A act: inactive; CHT inh: inactive; ANO1 block: inactive

Results for CC(C)(C)OC(=O)CNC(=O)c1nc[nH]c1C(=O)N1CCc2ccccc2C1 ?
CHT allo act: inactive; TMEM16A act: inactive; CHT inh: inactive; ANO1 block: inactive

How did Cc1ccsc1C(=O)C1CCCN(Cc2cccn2-c2ccc(Cl)cn2)C1 (stereo unspecified) do in these assays?
CHT allo act: 16; TMEM16A act: inactive; CHT inh: inactive; ANO1 block: inactive; CHT act confirm: 49; HEK293 MP dye: inactive

How did Cc1ccc(C(C(=O)NC2CCCCC2)N(C(=O)Cc2c[nH]c3ccccc23)c2ccccc2C)o1 (stereo unspecified) do in these assays?
CHT allo act: inactive; TMEM16A act: inactive; CHT inh: inactive; ANO1 block: inactive

Results for Cc1ccc(C(=O)c2cc([N+](=O)[O-])ccc2N2CCN(C)CC2)cc1 ?
CHT allo act: 12; TMEM16A act: inactive; CHT inh: inactive; ANO1 block: inactive; CHT act confirm: 38; HEK293 MP dye: inactive

What do the screens show for `COc1ccc2nc(C)cc(N3CCC(C(N)=O)CC3)c2c1`?
CHT allo act: 7.2; TMEM16A act: inactive; CHT inh: inactive; ANO1 block: inactive; CHT act confirm: 61.2; HEK293 MP dye: -76.3

How did CCCCCCNCc1ccc(Br)cc1 do in these assays?
CHT allo act: inactive; TMEM16A act: inactive; CHT inh: inactive; ANO1 block: inactive

How did Cc1ccc(Nc2nc3nonc3[nH]c2=O)cc1C do in these assays?
CHT allo act: inactive; TMEM16A act: inactive; CHT inh: inactive; ANO1 block: inactive

Results for Cc1ccc2c(c1)C1(C(=O)N2C)N2CC3(C)CN1CC(C)(C2)C3=O (stereo unspecified) ?
CHT allo act: inactive; TMEM16A act: inactive; CHT inh: inactive; ANO1 block: inactive

How did Cn1c(=O)[nH]c(=O)c2c1nc(N1CCN(c3ccccc3)CC1)n2CCSc1ncccn1 do in these assays?
CHT allo act: inactive; TMEM16A act: inactive; CHT inh: inactive; ANO1 block: inactive; CHT act confirm: 36.7; HEK293 MP dye: inactive

What do the screens show for `O=C(NC1CCCC1)C(c1ccccc1F)N(C(=O)Cc1cccs1)c1ccc2c(c1)OCCO2` (stereo unspecified)?
CHT allo act: inactive; TMEM16A act: inactive; CHT inh: inactive; ANO1 block: inactive

How did C/C(=N\O)c1noc(C)c1C(=O)Nc1nccs1 do in these assays?
CHT allo act: inactive; TMEM16A act: inactive; CHT inh: inactive; ANO1 block: inactive

Results for CCN1CCN(C(=O)CCn2c(=O)c3cccn3c3cccnc32)CC1 ?
CHT allo act: inactive; TMEM16A act: inactive; CHT inh: inactive; ANO1 block: inactive; CHT act confirm: 58.2; HEK293 MP dye: -30.2

How did Cc1ccc2ccc3cccnc3c2n1 do in these assays?
CHT allo act: 6.88; TMEM16A act: inactive; CHT inh: inactive; ANO1 block: inactive; CHT act confirm: 55.4; HEK293 MP dye: -73

Results for Cc1cccc2cc(-c3ccccc3)c(-c3ccccc3)c[n+]12 ?
CHT allo act: inactive; TMEM16A act: inactive; CHT inh: inactive; ANO1 block: inactive; CHT act confirm: 55.6; HEK293 MP dye: -53.4

How did Cc1[nH]nc2c1C(c1cccs1)C1=C(CC(C)(C)CC1=O)N2 (stereo unspecified) do in these assays?
CHT allo act: inactive; TMEM16A act: inactive; CHT inh: inactive; ANO1 block: inactive

How did N#CC1(NC(=O)Cn2cc(C(F)(F)F)ccc2=O)CCCC1 do in these assays?
TMEM16A act: inactive

Results for O=C(COC(=O)c1ccc2c(=O)n3c(nc2c1)CCC3)NC1CCS(=O)(=O)C1 (stereo unspecified) ?
CHT allo act: inactive; TMEM16A act: inactive; CHT inh: inactive; ANO1 block: inactive; CHT act confirm: 39.5; HEK293 MP dye: -48.2
